Bioassay records deposited in PubChem by several laboratories.
The list is not random: actives were taken first. Their share in the collection is about 3.3%.
sPLA2-III inh: Inhibits HGIII-sPLA2 liposome hydrolysis, primary screen | Q9NZ20 | QFRET BODIPY PC-A2 liposome hydrolysis, fluorescence | inhibition, % at 12.2 µM | 370,000 tested, 0.56% active | AID 743126;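 active = inhibition above mean plus 3 SD of compounds lying within the high and low control bounds, cut at about 19% in these data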;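 note: 0% = median of test compound wells and 100% = no enzyme DMSO wells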
SUMO HTRF inh: blocks human SUMOylation mediated by UBC9; 290,000 tested, 0.36% active; inhibition, % at 35 µM; P63279; HTRF SUMOylation assay, SAE1/SAE2 + UBC9, in vitro; in the data active = inhibition above about 50%, passing the limit was not always enough
Target sequence (P63279 whole entry, looked up): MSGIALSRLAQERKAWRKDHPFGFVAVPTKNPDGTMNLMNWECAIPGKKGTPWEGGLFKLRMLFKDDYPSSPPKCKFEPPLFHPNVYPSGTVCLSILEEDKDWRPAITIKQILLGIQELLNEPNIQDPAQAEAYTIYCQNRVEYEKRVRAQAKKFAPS
UBC13 inh: human UBC13 polyubiquitination inhibition; UBC13 polyubiquitin chain formation, TR-FRET; AID 485273; 330,000 tested, 0.47% active; inhibition, % at 20 µM; in the data active = inhibition above about 45%, passing the limit was not always enough
Target sequence (P61088 whole entry, looked up): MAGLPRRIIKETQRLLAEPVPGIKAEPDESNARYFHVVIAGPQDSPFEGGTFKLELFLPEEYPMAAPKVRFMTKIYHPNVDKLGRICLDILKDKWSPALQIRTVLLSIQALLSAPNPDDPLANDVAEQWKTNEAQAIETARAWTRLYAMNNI
NR3A LBD binder: modulates the human NR3A ligand-binding domain | NR3A LBD differential scanning fluorimetry, Tm shift; 0% = protein alone, 100% = glycine-bound protein | Tm shift relative to glycine control, % at 25 µM | 340,000 tested, 2.5% active | AID 1259313;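 active = melting temperature shift of at least 10% of the positive control shift, at one fixed dose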
The depositor's hits bear a star; . = no result given.

SMILES	sPLA2-III inh	SUMO HTRF inh	UBC13 inh	NR3A LBD binder
O=C(COC(=O)c1ccc(Br)o1)Nc1nc2c(F)c(F)c(F)cc2s1	-15.3	30.3	-7.8	0.1
CC(=O)CC[C@@H]1CC[C@]2(CCCN(C(=O)c3ccco3)C2)O1	7.5	.	.	.
CCCC1CCC2(CC1)CCC2OC(=O)Nc1ccccc1C (configuration not stated)	5.8	.	.	.
CCc1cc(C(=O)Nc2cc(Cl)ccc2N2CCN(C)CC2)sc1C	-20.3	.	11.3	11.2*
CC(=O)Nc1ccc(N2CCOCC2)c(S(=O)(=O)Nc2ccccc2Cl)c1	-3.8	.	.	.
O=C(Nc1cccc(-c2csc(Nc3ccccc3)n2)c1)c1cc([N+](=O)[O-])cc(C(F)(F)F)c1	-2.2	-1.4	-41.4	7.9
C=C1CCC2C(C)(C)CCC[C@]2(C)[C@H]1CC1=C(O)C(=O)C(CO)=CC1=O (some centres not stated)	12.6	.	.	.
O=C(NN=Cc1ccc2c(c1)OCO2)c1ccncc1	-1.8	.	.	25.1*
CCOC(=O)N1CCN(C(=O)C[C@H]2C(=O)N(Cc3ccc(OC)cc3)C3=CCCC[C@@]32C(=O)OCC)CC1	3.5	.	.	.
CCN(C(=O)COC(=O)c1c(-c2ccccc2)noc1C)c1c(N)n(Cc2ccccc2)c(=O)[nH]c1=O	4.2	2.7	-3.1	14.5*
CCN(CC)Cc1c(C(=O)N/N=C/c2cccnc2)nnn1-c1nonc1N	2.2	13.7	-6.0	-0.2
CCCN1CCN(C(=O)c2cc3c(s2)-c2ccccc2OC3)CC1	7.5	48.9	61.4*	-1.6
O=C(Nc1cccc([N+](=O)[O-])c1)c1ccccc1	4.9	11.5	23.7	-8.6
COc1nc(OC)nc(N2CCC(C(=O)NCc3ccccc3OC)CC2)n1	10.9	.	.	.
COc1cc(C(=O)O/N=C(\N)c2ccc([N+](=O)[O-])cc2)cc(OC)c1OC	-1.1	1.8	-1.8	1.0
C=CCN(Cc1nc(-c2ccccc2)no1)C(=O)c1ccoc1C	-3.6	-1.6	3.6	14.1*
COc1cc2c(c(OC)c1CC=C(C)C)C[C@H](c1ccc(O)cc1O)CO2	-6.7	.	14.8	18.8*
Cn1c(SCC(=O)N2c3ccccc3Sc3ccc(Cl)cc32)nnc1-c1ccco1	2.0	5.3	-0.6	10.5*
CCC(c1nnnn1CCOC)N1CCN(Cc2ccccc2OC)CC1 (configuration not stated)	6.2	11.1	-3.6	15.1*
COC(=O)c1ccc(NC(=O)c2ccc(NC(=O)c3ccco3)cc2)cc1	4.6	26.0	-1.9	25.2*
Oc1ccc(/C=N/NC(=S)NC2CC3CCC2C3)cc1 (configuration not stated)	-13.7	33.7	9.0	2.4
CN1C(=O)c2cc(NC(=O)Nc3ccccc3)ccc2OC[C@H]2O[C@@H](CC(=O)NCc3ccc(-c4ccccc4)cc3)CC[C@@H]21	-16.3	.	.	.
Cc1ccc(-n2c(SCC(=O)c3ccc(Br)cc3)nnc2-c2ccncc2)cc1	-47.4	.	.	.
O=[N+]([O-])c1cccc(/C=N\N=C2c3ccccc3-c3ccccc32)c1O	9.9	-1.9	-104.3	14.1*
COc1ccc(OC)c(NC(=O)C23CCC(C)(C(=O)C2)C3(C)C)c1 (configuration not stated)	7.9	16.4	1.9	10.8*
SMILES	sPLA2-III inh	SUMO HTRF inh	UBC13 inh	NR3A LBD binder
O=C(C[n+]1cccc(CNC(=O)c2ccc(OC(F)F)cc2)c1)Nc1ccccc1Cl	-16.5	-1.1	4.5	-2.6
O=C(c1ccc(SCc2ccco2)c([N+](=O)[O-])c1)N1CCOCC1	3.4	7.7	-9.9	-0.9
NC(=O)CSc1nnc(-c2ccc(S(=O)(=O)N3CCCC3)cc2)n1Cc1ccco1	.	21.2	10.8	11.1*
CCOc1cccc(-c2c(C(=O)N/N=C/c3ccc(C)s3)nnn2-c2nonc2N)c1	-28.1	-10.2	-11.2	21.4*
CCOC(=O)c1nn(-c2ccccc2C)c2nc(Nc3ccccc3)cc(=O)n12	-7.7	0.8	11.9	13.4*
COc1ccc(S[C@]2(C(=O)N3CCOCC3)CC(=O)N(C(=O)Nc3ccc(C)c(Cl)c3)[C@@H]2c2ccc(OC)cc2)cc1	-12.9	.	.	.
N#C/C(=C\c1ccc(-c2ccc(F)cc2)o1)C(=O)Nc1nc(-c2cccs2)cs1	-6.2	30.1	-44.4	19.0*
CCCCOc1cccc(C(=O)Nc2ccc(NC(=O)c3ccco3)cc2)c1	-0.6	26.9	-2.9	11.7*
Nc1nonc1-n1nnc(C(=O)N/N=C/c2ccco2)c1CSc1ccccc1	-2.6	20.7	-7.0	26.5*
COc1cc(NS(=O)(=O)c2ccc(NC(=S)NC(=O)c3sc4cc(F)ccc4c3Cl)cc2)nc(OC)n1	1.2	-14.5	-19.9	17.1*
CCCCNC(=O)C[C@H]1C(=O)N(Cc2ccc(OC)cc2)C2=CCCCC[C@@]21C(=O)OC	-5.9	.	.	.
Cc1[nH][nH]c(=O)c1C(c1ccc(-c2cccc(C(=O)O)c2)o1)c1c(C)[nH][nH]c1=O	4.7	88.5*	-54.3	-1.8
COc1ccc(S[C@]2(C(=O)N3CCOCC3)CC(=O)N(P(=O)(OC)OC)[C@@H]2c2ccc(OC)cc2)cc1	4.9	.	.	.
Cc1ccc(SCc2c(C(=O)N/N=C/c3ccoc3)nnn2-c2nonc2N)cc1	5.7	10.9	5.1	12.2*
C/C(=N\NS(=O)(=O)c1ccccc1)c1cccc(NC(=O)c2cccc(Cl)c2)c1	-7.2	-8.8	4.0	15.0*
N#CCC(=O)N/N=C/c1cc(Br)ccc1OCc1cccc2ccccc12	-15.6	-21.5	-7.1	20.0*
COc1ccc(-c2nc(NC(=O)c3ccccc3)sc2-c2ccc([N+](=O)[O-])cc2)cc1	14.3	26.5	-14.2	-8.0
CC(Oc1ccc(Cl)cc1Cl)c1nc(-c2ccc(NC(=O)c3cccnc3)cc2)no1 (configuration not stated)	-3.9	-21.0	8.1	11.8*
O=C(Nc1cccc(Br)c1)OC1CC2CC1[C@H]1CCCCN1C2 (some centres not stated)	-4.2	.	.	.
Cc1ccc(CN[C@@H]2CC[C@@]34CCCN3C(=O)CCC[C@H]4C2)o1	-1.6	.	.	.
Cc1[nH]c2ccccc2c1/C=N/Nc1ccc([N+](=O)[O-])cc1	-16.0	-10.8	.	25.4*
O=C1c2ccccc2OC2(C=Cc3ccccc3O2)N1Cc1ccccc1 (configuration not stated)	-2.3	-5.3	6.0	0.4
CCOC(=O)c1ccc(NC(=S)N2CCC(O)CC2)cc1	11.7	22.1	2.7	-0.7
Cn1nnc2cc(C(=O)Nc3ccc4ccccc4c3)ccc21	9.3	9.3	3.6	21.0*
Oc1ccccc1C=NN1CCCCCC1	10.3	.	.	2.4
SMILES	sPLA2-III inh	SUMO HTRF inh	UBC13 inh	NR3A LBD binder
CC(C)NCC(O)Cn1c2c(c3ccccc31)CCc1c-2cnn1-c1ccccc1 (configuration not stated)	21.3*	14.8	41.8	-5.3
CN(Cc1ccccc1)C(=O)OCc1cn(Cc2ccc(F)cc2F)nn1	-1.7	.	.	.
O=C(NCCCN1CCOCC1)c1ccc(/C=C2\Oc3ccccc3N(Cc3ccccc3F)C2=O)cc1	-1.3	29.6	41.0	-9.6
CC(C)C[C@H]1COc2cc(F)ccc2S(=O)(=O)N1C	1.6	.	.	.
COc1cc2cc(CN(Cc3cccs3)C(=S)Nc3ccc(C)cc3)c(=O)[nH]c2cc1OC	-6.3	-2.4	1.6	11.6*
CC1CC(C)(C)NC(=S)N1CCCC(=O)Nc1ccc(F)cc1 (configuration not stated)	6.8	9.1	-8.7	-1.2
Cc1c(C(=O)Nc2ccc(F)c(F)c2)oc2ccc(S(=O)(=O)N3CCCCC3)cc12	11.8	-11.5	2.2	31.4*
O=C1CCC[C@H]2C[C@H](NCc3ccco3)CC[C@]23CCCN13	1.9	.	.	.
